Values joined by “and” are separate entries in the source; they are usually repeats but may differ in a detail not shown here. Equal values may be shown once. About 79,000 compounds went through this panel and 15% of them were active in at least one assay; those are over-represented in the sample as a whole. More than one record can exist for a structure, and the calls need not agree. Active and inactive are the calls of the source. Cut-off read from the data, not from the text of the source: active = growth inhibition above about 70%; inactive = the rest. Where a SMILES comes first, the peptide text is derived from it.
Test: NCI Yeast Anticancer Drug Screen. Data for the mec2-1 strain (AID 157)
Details: S. cerevisiae mec2-1 strain, at 5.0 µM (retest, dose inferred, filed as 0.5), stronger effect = higher value
Procedure, shortened: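 Compounds were applied to mec2-1 yeast cells. Their growth was then compared with that of vehicle-treated cultures to give growth inhibition.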

Row | SMILES | growth inhibition
1 | C=C[C@]1(C)C=C2C(O)CC3C(C)(C)CCC[C@]3(CO)C2CC1 (some centres undefined) | 13% (inactive)
2 | c1ccc(-c2cnc(-c3ccc(-c4ncc(-c5ccccc5)o4)cc3)o2)cc1 | -6% (inactive)
3 | Nc1ccc2c(ccc3ccc4ccccc4c32)c1 | -8% (inactive)
4 | O/N=C(\CC(O)(C(F)(F)F)C(F)(F)F)c1cccc(Cl)c1 | 17% (inactive)
5 | CC(=O)OC1CCC2(C)C(CCC3C4CCC(OC(C)=O)C4(C)CCC32)O1 (centres undefined) | 5% (inactive)
6 | Cc1[nH]c2ccccc2c1C1Cc2ccccc2N1 (centres undefined) | 12% (inactive) and 24% (inactive)
7 | COc1ccc(C2c3cc4c(cc3OC(NNC(N)=O)C2C)OCO4)cc1 (centres undefined) | -36% (inactive)
8 | Oc1ccc(C(O)(c2ccccc2)c2ccccc2)cc1 | 51% (inactive) and 25% (inactive)
9 | COc1ccc(CC(=O)c2ccc(O)cc2O)cc1 | 38% (inactive)
10 | COC(=O)C#CC(=O)OC | 14% (inactive)
11 | O=C1OC2=C(c3ccccc3)CCCC2C1=O (centres undefined) | 3% (inactive)
12 | CC(C)C(NC(=O)C(N)CCC(=O)O)C(=O)O (stereo not drawn) (H-Glu-Val-OH; configuration not given here) | -1% (inactive)
13 | CC1(C)CC(=O)C2=C(C1)OC1=C(CC(C)(C)CC1=O)C2c1ccccc1Cl (centres undefined) | 12% (inactive)
14 | O=C(CC(=O)CC(O)(c1ccccc1)c1ccccc1)CC(=O)c1ccccc1 | -10% (inactive)
15 | O=Nc1ccc(C=C2C(=O)C=CC2=O)cc1 | 99% (active)
16 | C[N+]1(Cc2ccc(Cl)c(Cl)c2)CCCC1C1CCCN(Cc2ccc(Cl)c(Cl)c2)C1 (centres undefined) | -2% (inactive)
17 | C[C@H]1CC[C@H]([C@@H](C)[C@H]2[C@@H](O)C[C@H]3[C@@H]4CC[C@H]5C[C@@H](O)CC[C@]5(C)[C@H]4CC[C@]23C)NC1 | 19% (inactive) and 2% (inactive)
18 | CCOP(=O)(OCC)C(C)(CC)NC(=O)C(C(F)(F)F)C(F)(F)F (centres undefined) | 23% (inactive)
19 | [N-]=[N+]=NC(=O)Nc1cccc(C(F)(F)F)c1 | -1% (inactive)
20 | NC(C/[N+]([O-])=N/O)C(=O)O (centres undefined) | 10% (inactive)
21 | NC(=O)N/N=C/c1ccc([N+](=O)[O-])o1 | 2% (inactive)

Same assay, conditions: S. cerevisiae mec2-1 strain, at 50.0 µM (retest, dose inferred, filed as 5.0), stronger effect = higher value

Row | SMILES | growth inhibition
22 | Cc1cccc(Cc2ccccc2Cl)c1O | 93% (active)
23 | OC1CN(Cc2ccccc2)C[C@@H]1O (some centres undefined) | 99% (active)
24 | BrC(c1cccc2ccccc12)c1cccc2ccccc12 | 97% (active)
25 | COc1nc(NC2OC(CO)C(O)C(O)C2O)c(Cl)c(=O)n1C (centres undefined) | 0% (inactive)
26 | O=S(=O)(CC(Cl)c1ccccc1)c1nc2ccccc2s1 (centres undefined) | 2% (inactive)
27 | CCCCCCCCCCCCOS(=O)(=O)O | 2% (inactive)
28 | O=C(NNc1ccnc2cc(Cl)ccc12)/C(=C/c1ccc2c(c1)OCO2)NC(=O)c1ccccc1 | 46% (inactive)
29 | O=C(CCN1CCN2c3ccccc3CCC2C1)c1ccc(F)cc1 (centres undefined) | 88% (active) and 97% (active)
30 | CC1C[C@]2(C)C(=O)Nc3ccccc3[C@@H]2Nc2ccccc21 (some centres undefined) | 30% (inactive)
31 | Nc1nc(=S)c2ncn(C3OC(CO)C(O)C3O)c2[nH]1 (centres undefined) | 6% (inactive)
32 | O=C(O)c1c2ccccc2nc2[nH]c(=O)[nH]c(=O)c12 | -2% (inactive)
33 | N#Cc1c(/N=C/c2ccccc2Cl)sc2c1CCC2 | -4% (inactive)
34 | CCC1=C(C)/C(=C/c2[nH]c(C)c(CC)c2C)N=C1C | 48% (inactive) and 53% (inactive)
35 | O=C(O)c1ccccc1C(=O)O | 4% (inactive)
36 | Cc1cc(C)nc(NS(=O)(=O)c2ccc(Nc3c4ccccc4nc4c(C(=O)NCCCN(CCO)CCO)cccc34)cc2)n1 | -14% (inactive)
37 | CCCCCCCCCCCCCCCCCCOCC(COP(=O)([O-])OCC[N+](C)(C)C)OC (centres undefined) | -28% (inactive)
38 | S=c1nc[nH]c2[nH]ccc12 | -3% (inactive)
39 | C=C[C@]1(C)C=C2C(O)CC3C(C)(C)CCC[C@]3(CO)C2CC1 (some centres undefined) | 100% (active)
40 | c1ccc(-c2cnc(-c3ccc(-c4ncc(-c5ccccc5)o4)cc3)o2)cc1 | -17% (inactive)

Row | SMILES | growth inhibition
41 | Nc1ccc2c(ccc3ccc4ccccc4c32)c1 | 98% (active)
42 | O/N=C(\CC(O)(C(F)(F)F)C(F)(F)F)c1cccc(Cl)c1 | 98% (active)
43 | CC(=O)OC1CCC2(C)C(CCC3C4CCC(OC(C)=O)C4(C)CCC32)O1 (centres undefined) | 95% (active)
44 | Cc1[nH]c2ccccc2c1C1Cc2ccccc2N1 (centres undefined) | 14% (inactive) and 59% (inactive)
45 | COc1ccc(C2c3cc4c(cc3OC(NNC(N)=O)C2C)OCO4)cc1 (centres undefined) | 96% (active)
46 | Oc1ccc(C(O)(c2ccccc2)c2ccccc2)cc1 | 59% (inactive) and 89% (active)
47 | COc1ccc(CC(=O)c2ccc(O)cc2O)cc1 | 80% (active)
48 | COC(=O)C#CC(=O)OC | 99% (active)
49 | O=C1OC2=C(c3ccccc3)CCCC2C1=O (centres undefined) | 89% (active)
50 | CC(C)C(NC(=O)C(N)CCC(=O)O)C(=O)O (stereo not drawn) (H-Glu-Val-OH; configuration not given here) | 5% (inactive)
51 | CC1(C)CC(=O)C2=C(C1)OC1=C(CC(C)(C)CC1=O)C2c1ccccc1Cl (centres undefined) | 13% (inactive)
52 | O=C(CC(=O)CC(O)(c1ccccc1)c1ccccc1)CC(=O)c1ccccc1 | 98% (active)
53 | O=Nc1ccc(C=C2C(=O)C=CC2=O)cc1 | 99% (active)
54 | C[N+]1(Cc2ccc(Cl)c(Cl)c2)CCCC1C1CCCN(Cc2ccc(Cl)c(Cl)c2)C1 (centres undefined) | 59% (inactive)
55 | C[C@H]1CC[C@H]([C@@H](C)[C@H]2[C@@H](O)C[C@H]3[C@@H]4CC[C@H]5C[C@@H](O)CC[C@]5(C)[C@H]4CC[C@]23C)NC1 | 98% (active) and 99% (active)
56 | CCOP(=O)(OCC)C(C)(CC)NC(=O)C(C(F)(F)F)C(F)(F)F (centres undefined) | 13% (inactive)
57 | [N-]=[N+]=NC(=O)Nc1cccc(C(F)(F)F)c1 | 99% (active)
58 | NC(C/[N+]([O-])=N/O)C(=O)O (centres undefined) | 13% (inactive)
59 | NC(=O)N/N=C/c1ccc([N+](=O)[O-])o1 | 26% (inactive)

— PubChem BioAssay (NCI)
